Where “and” joins values, the source holds several entries; their conditions need not be identical. Equal values may be shown once. Records with an inconclusive call do not appear. Calls of active or inactive are those of the source. Unless noted, calls follow the shape of the dose curve; as a rule, active = well fitted curve in the direction sought with a large enough effect; inconclusive = small, poorly fitted or top-dose-only effect, or another doubt; inactive = no such curve, though single readings can be large; an effect the other way counts as inactive or inconclusive.
Legend:
[1] = target: Cytochrome P450 2D6 (Homo sapiens) (UniProt P10635); assay: Cytochrome P450 family 2 subfamily D member 6 (CYP2D6) small molecule antagonists: luciferase biochemical (cell-free) qHTS assay (AID 1645840; active = well fitted curve in the direction sought with a large enough effect in the repeat runs; an effect the other way counts as inactive or inconclusive; also: nearly all actives have a fitted effect of over 55% in size; also: potency is read from the fitted curve at half-maximal effect; as to activity change, negative = inhibition: % is scaled to controls: 0 for no effect and ±100 for the full control effect)
Cytochrome P450 2D6 (Homo sapiens), sequence (P10635 whole entry, looked up): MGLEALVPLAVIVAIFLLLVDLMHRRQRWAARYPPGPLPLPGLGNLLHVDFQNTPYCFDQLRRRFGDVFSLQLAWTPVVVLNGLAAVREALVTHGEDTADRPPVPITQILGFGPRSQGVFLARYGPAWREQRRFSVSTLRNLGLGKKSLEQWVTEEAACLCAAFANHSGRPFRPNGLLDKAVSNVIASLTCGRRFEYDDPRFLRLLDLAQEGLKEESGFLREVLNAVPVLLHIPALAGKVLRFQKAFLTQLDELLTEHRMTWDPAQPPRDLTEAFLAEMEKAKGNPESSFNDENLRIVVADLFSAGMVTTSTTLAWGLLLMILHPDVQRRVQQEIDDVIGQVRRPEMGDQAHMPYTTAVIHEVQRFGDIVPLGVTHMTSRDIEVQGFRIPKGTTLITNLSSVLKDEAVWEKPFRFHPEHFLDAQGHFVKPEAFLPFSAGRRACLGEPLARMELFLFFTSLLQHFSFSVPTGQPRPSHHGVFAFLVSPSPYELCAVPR
Procedure, shortened: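 P450-Glo luminescent screen: recombinant CYP2D6 enzyme–proluciferin substrate mix preincubated with compound 10 min at room temperature, then NADPH regeneration added for 1 h at room temperature. Detection reagent added for 20 min; luciferin light read as relative luminescence units.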

[2] = target: Cytochrome P450 2C9 (Homo sapiens) (UniProt P11712); assay: Cytochrome P450 family 2 subfamily C member 9 (CYP2C9) small molecule antagonists: luciferase biochemical (cell-free) qHTS assay (AID 1645842; active = well fitted curve in the direction sought with a large enough effect in the repeat runs; an effect the other way counts as inactive or inconclusive; also: nearly all actives have a fitted effect of over 55% in size; also: potency is read from the fitted curve at half-maximal effect; as to activity change, negative = inhibition: % is scaled to controls: 0 for no effect and ±100 for the full control effect)
Cytochrome P450 2C9 (Homo sapiens), sequence (P11712 whole entry, looked up): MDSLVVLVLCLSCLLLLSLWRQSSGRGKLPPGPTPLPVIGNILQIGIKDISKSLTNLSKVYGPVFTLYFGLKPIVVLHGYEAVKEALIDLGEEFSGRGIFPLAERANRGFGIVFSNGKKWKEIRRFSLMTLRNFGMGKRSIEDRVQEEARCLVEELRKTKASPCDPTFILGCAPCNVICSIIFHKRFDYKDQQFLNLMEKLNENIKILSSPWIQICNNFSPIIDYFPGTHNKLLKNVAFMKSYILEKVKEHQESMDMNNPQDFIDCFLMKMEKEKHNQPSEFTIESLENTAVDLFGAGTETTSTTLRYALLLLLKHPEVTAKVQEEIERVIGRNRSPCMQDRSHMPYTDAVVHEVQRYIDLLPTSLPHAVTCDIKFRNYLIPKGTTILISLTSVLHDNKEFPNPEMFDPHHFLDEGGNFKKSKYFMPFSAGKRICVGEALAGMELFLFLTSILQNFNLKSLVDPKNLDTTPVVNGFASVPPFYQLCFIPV
Procedure, shortened: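 Luminescence, after 20 min with luciferin detection reagent, reflected CYP2C9 turnover during a 1 h NADPH-driven reaction at 37C. Enzyme-substrate mix contained 0.4% bovine serum albumin and was preincubated with compound 10 min at room temperature.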

[3] = Primary qHTS for inhibitors of nuclear receptor binding SET domain protein 2 (NSD2) in an isogenic RCH-ACV NSD2 p.E1099K mutant (9B) (AID 1645876); also: nearly all actives have a fitted effect of over 70% in size; also: potency is read from the fitted curve at half-maximal effect
[4] = Primary qHTS for inhibitors of nuclear receptor binding SET domain protein 2 (NSD2) in an RCH-ACV wild type WT cells (2C) (AID 1645877); also: nearly all actives have a fitted effect of over 70% in size; also: potency is read from the fitted curve at half-maximal effect
[5] = target: Cytochrome P450 3A4 (Homo sapiens) (UniProt P08684); assay: Cytochrome P450 family 3 subfamily A member 4 (CYP3A4) small molecule antagonists: luciferase qHTS assay (AID 1645841; active = well fitted curve in the direction sought with a large enough effect in the repeat runs; an effect the other way counts as inactive or inconclusive; also: nearly all actives have a fitted effect of over 45% in size)
Cytochrome P450 3A4 (Homo sapiens), sequence (P08684 whole entry, looked up): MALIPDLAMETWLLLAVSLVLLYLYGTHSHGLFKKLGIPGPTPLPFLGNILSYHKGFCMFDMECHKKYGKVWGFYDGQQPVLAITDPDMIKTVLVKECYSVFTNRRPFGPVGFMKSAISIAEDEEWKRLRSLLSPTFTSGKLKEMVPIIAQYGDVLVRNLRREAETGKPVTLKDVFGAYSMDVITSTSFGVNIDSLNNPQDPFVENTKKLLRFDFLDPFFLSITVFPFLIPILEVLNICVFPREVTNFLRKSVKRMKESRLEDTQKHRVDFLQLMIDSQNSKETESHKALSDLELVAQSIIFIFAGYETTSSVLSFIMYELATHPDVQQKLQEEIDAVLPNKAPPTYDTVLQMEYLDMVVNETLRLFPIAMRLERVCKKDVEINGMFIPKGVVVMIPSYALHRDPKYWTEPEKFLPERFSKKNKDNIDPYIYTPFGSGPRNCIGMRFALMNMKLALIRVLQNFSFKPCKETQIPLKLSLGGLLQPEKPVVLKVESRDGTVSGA
Procedure, shortened: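 Luminescent CYP3A4 activity readout: compounds plus enzyme-substrate mix 10 min at room temperature, reaction started with NADPH regenerating system for 1 h, stopped with detection reagent, read after 20 min. Ketoconazole served as control.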

[6] = target: Glutathione peroxidase 1 (Homo sapiens) (UniProt P07203); assay: Primary qHTS Assay for Inhibitors of Recombinant Selenoprotein Glutathione Peroxidase 1 (GPX1) (AID 1845191); also: nearly all actives have a fitted effect of over 65% in size; also: potency is read from the fitted curve at half-maximal effect
Glutathione peroxidase 1 (Homo sapiens), sequence (P07203 whole entry, looked up): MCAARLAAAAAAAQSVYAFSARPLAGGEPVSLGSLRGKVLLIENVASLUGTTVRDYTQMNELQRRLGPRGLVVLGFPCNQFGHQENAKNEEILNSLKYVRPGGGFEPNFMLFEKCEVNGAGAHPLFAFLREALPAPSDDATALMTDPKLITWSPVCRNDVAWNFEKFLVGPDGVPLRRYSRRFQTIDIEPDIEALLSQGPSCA
Procedure, shortened: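 10 nM GPX1 + cpd, 30 min RT; start w/ 1 mM GSH, 0.5 mM cumene hydroperoxide, 0.5 mM NADPH, 100 nM GR, 0.01% BSA; buffer 50 mM Tris-HCl pH 7.5, 2 mM EDTA, 150 mM NaCl; Fl 340/450, 0 & 15 min.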

[7] = target: N-terminal Xaa-Pro-Lys N-methyltransferase 1 (Homo sapiens) (UniProt Q9BV86); assay: Confirmatory qHTS for Inhibitors of N-terminal methyltransferase 1 (NTMT1): MTaseGlo Assay (AID 1645874); also: nearly all actives have a fitted effect of over 65% in size; also: potency is read from the fitted curve at half-maximal effect;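 as to activity change, negative = inhibition: luminescence from SAH made as NTMT1 methylates SPKRIA peptide using SAM; 0% = DMSO control and -100% = no-enzyme control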
N-terminal Xaa-Pro-Lys N-methyltransferase 1 (Homo sapiens), sequence (Q9BV86 whole entry, looked up): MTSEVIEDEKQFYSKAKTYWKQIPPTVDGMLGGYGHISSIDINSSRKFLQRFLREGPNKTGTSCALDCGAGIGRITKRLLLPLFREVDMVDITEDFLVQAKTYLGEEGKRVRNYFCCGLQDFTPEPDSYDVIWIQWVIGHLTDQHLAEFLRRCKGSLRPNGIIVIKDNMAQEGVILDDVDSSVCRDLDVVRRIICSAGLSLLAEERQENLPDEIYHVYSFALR
Procedure, shortened: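 NTMT1 (125 nM) preincubated 15 min with compound and 100 uM SAM, then 1 uM SPKRIA peptide added for 30 min at room temperature. SAH detected by MTase-Glo luminescence; normalized to no-enzyme and DMSO controls, fitted to 4-parameter Hill.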

[8] = target: Catechol O-methyltransferase (Homo sapiens) (UniProt P21964); assay: Confirmatory Screen for Target Class Profiling of Small Molecule Inhibitors of Methyltransferases (AID 1745852; calls by dose curve; also: potency is read from the fitted curve at half-maximal effect; as to activity change, negative = inhibition: % is scaled to controls: 0 for no effect and ±100 for the full control effect); settings: MTase-Glo luminescence, SAH detection, recombinant enzyme; measured here: COMT max response; stronger effect = lower value
Catechol O-methyltransferase (Homo sapiens), sequence (P21964 whole entry, looked up): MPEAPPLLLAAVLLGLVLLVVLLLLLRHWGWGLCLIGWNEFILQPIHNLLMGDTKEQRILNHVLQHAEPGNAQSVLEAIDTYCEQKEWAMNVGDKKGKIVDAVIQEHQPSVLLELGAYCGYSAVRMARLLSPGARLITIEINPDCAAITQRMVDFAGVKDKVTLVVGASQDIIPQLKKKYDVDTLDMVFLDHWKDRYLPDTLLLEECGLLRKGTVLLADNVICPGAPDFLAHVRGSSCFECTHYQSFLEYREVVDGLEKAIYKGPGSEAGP

[9] = target: Guanidinoacetate N-methyltransferase (Homo sapiens) (UniProt Q14353); assay: as above; settings: activity change, negative = inhibition: at 57.3 µM (top of the series) unless noted
[10] = target: Nicotinamide N-methyltransferase (Homo sapiens) (UniProt P40261); assay: as above; settings: MTase-Glo luminescence, SAH detection, recombinant enzyme; measured here: NNMT max response; stronger effect = lower value
Nicotinamide N-methyltransferase (Homo sapiens), sequence (P40261 whole entry, looked up): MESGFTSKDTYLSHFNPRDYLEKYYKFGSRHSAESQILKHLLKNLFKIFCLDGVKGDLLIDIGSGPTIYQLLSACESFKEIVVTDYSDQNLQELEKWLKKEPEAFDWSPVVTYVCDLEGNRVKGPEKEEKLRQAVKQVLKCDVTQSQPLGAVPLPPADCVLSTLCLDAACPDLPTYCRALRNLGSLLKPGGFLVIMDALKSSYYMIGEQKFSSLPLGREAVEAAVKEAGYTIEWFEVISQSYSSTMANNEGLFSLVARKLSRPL

[11] = target: Phenylethanolamine N-methyltransferase (Homo sapiens) (UniProt P11086); assay: as above; settings: MTase-Glo luminescence, SAH detection, recombinant enzyme; measured here: PNMT max response; stronger effect = lower value
Phenylethanolamine N-methyltransferase (Homo sapiens), sequence (P11086 whole entry, looked up): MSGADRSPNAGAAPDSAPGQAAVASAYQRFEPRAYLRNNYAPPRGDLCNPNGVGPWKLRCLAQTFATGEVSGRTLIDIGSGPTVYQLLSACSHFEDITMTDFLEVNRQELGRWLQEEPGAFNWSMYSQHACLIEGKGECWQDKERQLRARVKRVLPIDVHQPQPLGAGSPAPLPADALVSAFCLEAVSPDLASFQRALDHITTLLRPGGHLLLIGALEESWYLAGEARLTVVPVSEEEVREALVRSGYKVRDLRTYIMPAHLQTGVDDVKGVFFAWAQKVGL

[12] = NCATS anti-infectives library activity on HEK293 viability as a counter-qHTS vs the C. elegans viability qHTS (AID 1745854); also: % is scaled to controls: 0 for no effect and ±100 for the full control effect
Procedure, shortened: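 HEK293 cells, 1500 per well, exposed 24 hr at 37C in 5% CO2 to compounds in a 1:5 titration, up to 41.7 uM final. Viability read as CellTiter-Glo luminescence after 10 min at room temperature.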

Cc1c(C(=O)Nc2ccc(N3CC(C)OC(C)C3)nc2)cccc1-c1ccc(OC(F)(F)F)cc1 (stereo not drawn)
Potency [1]: inactive
Potency [2]: inactive

CC1(c2nc3c(C(N)=O)cccc3[nH]2)CCCN1 (stereo not drawn)
Potency [1]: inactive
Potency [2]: inactive
Potency [3]: inactive

CC1CCN(C(=O)CC#N)CC1N(C)c1ncnc2[nH]ccc12 (stereo not drawn)
Potency [1]: inactive
Potency [2]: 23.9 µM (active)
Potency [3]: inactive
Potency [4]: inactive

CC1CCCCN1S(=O)(=O)c1ccc(N2CCCC2=O)cc1 (stereo not drawn)
Potency [1]: inactive
Potency [5]: inactive
Potency [2]: 15.1 µM (active)
Potency [3]: inactive
Potency [4]: inactive
Potency [6]: inactive

Cc1ccc(N)cc1O
Potency [1]: 2.45 µM (active)
Potency [2]: 20 µM (active)

Cc1cc(C)c2c(N)c(C(=O)NCc3ccc(Cl)cc3)sc2n1
Potency [1]: 13.5 µM (active)
Potency [2]: 1.9 µM (active)
Potency [7]: inactive
Potency [6]: inactive

OC1CCC(Nc2ncc3nc(Nc4c(F)cc(F)cc4F)n([C@H]4CCOC4)c3n2)CC1 (stereo partly drawn)
Potency [1]: inactive
Potency [2]: inactive

COC(C(=O)N1Cc2[nH]nc(NC(=O)c3ccc(N4CCN(C)CC4)cc3)c2C1)c1ccccc1 (stereo not drawn)
Potency [1]: inactive
Potency [5]: inactive
Potency [2]: inactive
Potency [3]: 51.5 nM (active)
Potency [4]: 45.9 nM (active)

COc1cc2ncnc(Nc3ccc(F)c(Cl)c3)c2cc1NC(=O)/C=C/CN1CCCCC1
Potency [1]: 0.0477 µM (active)
Potency [2]: inactive
Potency [7]: 35.5 µM (active)
Potency [3]: 4170 nM (active)
Potency [4]: 3320 nM (active)
activity [8]: -45.2%
Potency [9]: 24.1 µM (active)
activity [10]: -36.6%
activity [11]: -39.3%
Potency [6]: inactive

CNC(=O)c1ccccc1Nc1nc(Nc2ccc3c(c2OC)CCCC(N2CCN(CCO)CC2)C3)ncc1Cl (stereo not drawn)
Potency [1]: 15.1 µM (active)
Potency [2]: inactive
Potency [3]: 6490 nM (active)
Potency [4]: 7280 nM (active)

NC(=O)Nc1cc(-c2cccc(F)c2)sc1C(=O)NC1CCCNC1 (stereo not drawn)
Potency [1]: inactive
Potency [2]: inactive
Potency [3]: 72.8 nM (active)
Potency [4]: 81.7 nM (active)

c1cc(OCCCN2CCCCC2)ccc1CN1CCCCC1
Potency [1]: inactive
Potency [5]: inactive
Potency [2]: inactive
activity [8]: -4.16%
activity change, negative = inhibition [9]: -2.14%
activity [10]: -0.228%
activity [11]: -0.509%
Potency [6]: inactive

COc1cc(Br)c(S(=O)(=O)Nc2ccc(C(F)(F)F)c(O[C@@H]3CCN(C)C3)c2)cc1OC
Potency [1]: 23.9 µM (active)
Potency [2]: 23.9 µM (active)
Potency [3]: inactive
Potency [4]: inactive
Potency [6]: inactive

CNCc1ccc(-c2cc(-c3nc(-c4ccc(S(=O)(=O)C(C)C)cc4)cnc3N)on2)cc1
Potency [1]: inactive
Potency [2]: 2.13 µM (active)
Potency [3]: 183 nM (active) and 83.3 nM (active)
Potency [4]: 183 nM (active) and 93.4 nM (active)
Potency [6]: inactive

COc1ccc(Oc2cc(C)c(-c3csc(NC(=O)c4ccncc4)n3)c(C)c2)cc1
Potency [1]: 3.01 µM (active)
Potency [2]: 4.77 µM (active)
Potency [3]: 163 nM (active)
Potency [4]: 916 nM (active)
Potency [6]: inactive

Cc1cc(-c2cc(O)ccc2Cl)cc2nnc(Nc3ccc(OCCN4CCCC4)cc3)nc12
Potency [1]: 16.9 µM (active)
Potency [2]: 12 µM (active)
Potency [3]: 3250 nM (active)
Potency [4]: 2900 nM (active)
Potency [6]: inactive

COc1cccc(-c2cc(NCc3ccc4c(c3)OCO4)nc(N)n2)c1
Potency [1]: 0.756 µM (active)
Potency [2]: 2.68 µM (active)
Potency [3]: 205 nM (active)
Potency [4]: 163 nM (active)
activity [8]: -1.69%
activity change, negative = inhibition [9]: 0%
activity [10]: -16.1%
activity [11]: -2.8%
Potency [6]: inactive

CCN1CCN(Cc2ccc(NC(=O)Nc3ccc(Oc4cc(NC)ncn4)cc3)cc2C(F)(F)F)CC1
Potency [1]: 10.7 µM (active)
Potency [2]: inactive
Potency [3]: 3.65 µM (active) and 2.35 µM (active)
Potency [4]: 3.65 µM (active) and 2.35 µM (active)
activity [8]: -1.25%
activity change, negative = inhibition [9]: 0%
activity [10]: -7.66%
activity [11]: -2.63%
Potency [6]: inactive

CNC(=S)NS(=O)(=O)c1cc(CCNC(=O)c2cc(Cl)ccc2OC)ccc1OC
Potency [1]: inactive
Potency [2]: 6.74 µM (active)
Potency [3]: inactive
Potency [4]: inactive
Potency [6]: 12.8 µM (active)

O=C(CN1C(=O)C2(CCCC2)NCC1c1cc(F)cc(F)c1)Nc1ccc2c(c1)CC1(C2)C(=O)Nc2ncccc21 (stereo not drawn)
Potency [1]: inactive
Potency [2]: 3.01 µM (active)
Potency [3]: inactive
Potency [4]: inactive
Potency [6]: inactive

CC(C)c1nc(-c2ccc(NC(=O)Nc3cccc(C(F)(F)F)c3)c3ccccc23)c2c(N)nccn12
Potency [1]: 0.0674 µM (active)
Potency [2]: 0.301 µM (active)
Potency [3]: 578 nM (active)
Potency [4]: 1450 nM (active)
activity [8]: -5.14%
activity change, negative = inhibition [9]: -2.79%
activity [10]: -2.22%
activity [11]: -6.27%
Potency [6]: inactive

COc1ccc(C(=O)C2CCN(CC(=O)N(Cc3nc4c(c(=O)[nH]3)COCC4)CC3CC3)CC2)cc1
Potency [1]: inactive
Potency [2]: 8.49 µM (active)
Potency [3]: inactive
Potency [4]: inactive
Potency [12]: inactive
Potency [6]: inactive

Cc1ccc(NC(=O)C(=O)NC2CC(C)(C)NC(C)(C)C2)cc1
Potency [1]: inactive
Potency [2]: inactive
Potency [3]: inactive
Potency [4]: inactive
Potency [12]: inactive
Potency [6]: inactive
